Screening data: PubChem, National Center for Advancing Translational Sciences (NCATS)
Giardia FBPA inh – inhibitors of Giardia lamblia fructose-1,6-bisphosphate aldolase. Potency, µM (series often up to 59.6 µM), for inactives: top-dose activity, negative = inhibition, most hits filed as inhibitors. 290,000 compounds, 0.71% hits. A8B2U2. AID 2451. purified Giardia FBPA; also: potency is read from the fitted curve at half-maximal effect; % is scaled to controls: 0 for no effect and ±100 for the full control effect; nearly all actives have a fitted effect of over 55% in size
Target sequence (A8B2U2 whole entry, looked up): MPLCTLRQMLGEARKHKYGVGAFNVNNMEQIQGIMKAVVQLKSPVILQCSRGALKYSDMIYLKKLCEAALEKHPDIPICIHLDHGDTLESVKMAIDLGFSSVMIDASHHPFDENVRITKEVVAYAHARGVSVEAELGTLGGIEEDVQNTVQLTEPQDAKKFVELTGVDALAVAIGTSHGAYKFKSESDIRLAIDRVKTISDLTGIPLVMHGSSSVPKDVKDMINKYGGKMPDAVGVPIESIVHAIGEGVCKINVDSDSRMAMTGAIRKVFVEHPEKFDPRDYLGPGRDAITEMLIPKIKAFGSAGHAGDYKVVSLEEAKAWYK
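40 nM FBPA preincubated 10 min at RT with compound (up to 57.5 uM final), then substrate plus GAPDH/TPI/NAD/arsenate coupling and diaphorase/resazurin added. Fluorescence read after 20 min at RT, 525/598 nm.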
RE007 growth inh – less growth of the S. pombe RE007 Vpr strain; 360,000 compounds, 0.21% hits; Potency, µM (top dose mostly 92.2 µM), for inactives: at the highest dose activity change, negative = less growth, most hits filed as inhibitors; AID 651644; S. pombe RE007 Vpr strain, BacTiter-Glo ATP luminescence, 24 h; active = well fitted falling curve with a large enough effect; inconclusive = small, poorly fitted or top-dose-only effect; inactive = no such curve, though single readings can be large or run the other way; also: potency is read from the fitted curve at half-maximal effect; % is scaled to controls: 0 for no effect and ±100 for the full control effect; nearly all actives have a fitted effect of over 50% in size
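Fission yeast RE007 carrying one integrated HIV-1 vpr copy, seeded at OD 0.01 in PMG+AL medium with 23 nL pinned compound. Grown 24 h at 30 degrees; viability read by BacTiter-Glo luminescence after 5 min.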
Shiga inhibitor – Shiga toxin inhibition; Vero cells, Shiga toxin protein synthesis inhibition reporter; inhibition, % at 38.7 µM; 290,000 compounds, 9.2% hits; AID 2315; in the data active = inhibition mostly above about 28%, no sharp cut-off; inactive = mostly below about 43%; also: 0% is about no effect
LmPK inh – LmPK (Leishmania mexicana) enzyme inhibition; Q27686; purified LmPK, Kinase-Glo ATP luminescence, 1 h; Potency, µM (doses to about 57.5 µM), inactives show at the top dose activity change, negative = inhibition, most hits filed as inhibitors; 290,000 compounds, 0.37% hits; AID 1721; also: potency is read from the fitted curve at half-maximal effect; % is scaled to controls: 0 for no effect and ±100 for the full control effect
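Pyruvate kinase activity monitored as ATP production (luciferase luminescence). Conditions: 0.1 nM enzyme, 0.5 mM PEP, 0.1 mM ADP, 1 h, RT; normalized against uninhibited and no-enzyme wells.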
TbPYK inhibitor – T. brucei pyruvate kinase inhibition | TbPYK enzyme, Kinase-Glo Plus ATP luminescence, 45 min | Potency, µM (highest dose often 76.8 µM), inactives show at the top dose activity, negative = inhibition, actives largely listed as inhibitors | 410,000 compounds, 0.12% hits | Q57TT1; also: potency is read from the fitted curve at half-maximal effect; % is scaled to controls: 0 for no effect and ±100 for the full control effect; nearly all actives have a fitted effect of over 50% in size
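Assay buffer: 50 mM TEA pH 7.2, 100 mM KCl, 10 mM MgCl2, 0.05% BSA, 0.01% Tween-20. Pyruvate kinase from T. brucei plus substrate met compound, then ADP (130 uM final). Luminescence was read post 45 min RT.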
Cycloheximide cs – counter-screen for Shiga toxin inhibitors: cycloheximide protein synthesis inhibition; 300,000 compounds, 12% hits; AID 2314; max response, %; cell reporter, cycloheximide protein synthesis inhibition counterscreen; in the data active = max response mostly above about 13%, no sharp cut-off; inactive = mostly below about 14%; also: read at 38.3 µM for the half of the compounds with a filed dose; 0% is about no effect
The depositor's hits bear a star; ? = inconclusive; . = no result shown; [ ] = dose if it differs, or a comment. The full list was thinned out, with hits kept by preference. Unless noted, calls follow the shape of the dose curve; as a rule, active = well fitted curve in the direction sought with a large enough effect; inconclusive = small, poorly fitted or top-dose-only effect, or another doubt; inactive = no such curve, though single readings can be large; an effect the other way counts as inactive or inconclusive.

SMILES	Giardia FBPA inh	RE007 growth inh	Shiga inhibitor	LmPK inh	TbPYK inhibitor	Cycloheximide cs
O=C(CCSc1ccccc1)Nc1ncccn1	-0.5%	5.3%	5.2	-1.5%	-2.5%	29.6*
NC(=O)c1ccccc1NC(=O)Cn1nc(Cc2cccnc2)c2ccccc2c1=O	.	.	.	.	-4.7%	.
NC(=O)Cc1ncc(C(F)(F)F)cc1Cl	2.3%	3.6%	-4.5	3.4%	0.1%	-2.9
Cc1cccc(Nc2cc(C)c3c(O)cccc3n2)c1C	-15.2%	1.0%	92.0*	-1.2%	0.5%	31.9*
COc1cccc(C(=O)Nc2cc(C)on2)c1OC	1.6%	-3.1%	75.9*	11.3%	-3.5%	49.4*
COc1ccc(NC(=O)C(c2cc3c(cc2[N+](=O)[O-])OCO3)N(C)Cc2ccccc2)cc1 (centres undefined)	-29.9%	-16.8%	32.0	2.1%	6.9%	-3.4
Cn1c(CCNC(=O)c2ccco2)nc2cc(NC(=O)NC3CCCCC3)ccc21	-3.6%	2.2%	2.7	-5.0%	-3.8%	2.5
COCCCNC(=O)c1ccc(Cn2c(=O)c3ccccc3n(CC(N)=O)c2=O)cc1	.	.	.	.	-8.3%	.
O=c1c(C=NCc2ccccc2)c(NCc2ccccc2)nc2ccccn12	-7.5%	2.4%	80.1*	-2.0%	2.4%	7.4
Cc1ccnc2nc(C(=O)Nc3nnc(CC(C)C)s3)nn12	-22.5%	-7.5%	25.2	1.3%	-5.9%	8.6
Cc1ccc2nc(COc3ccc(Cl)cc3)cc(=O)n2c1	4.5%	3.0%	98.5*	-7.9%	-2.4%	41.3*
O=C(CCSc1ccccc1)Nc1ccccc1Br	5.7%	-18.7%	73.8*	0.7%	1.8%	40.5*
CN(C)c1ccc(-c2nc3ccccc3n2C)cc1	-11.9%	?	15.1	12.6µM*	?	24.2*
CC(C)C(=O)Nc1ccc(NC(=S)NC(=O)c2cc3ccccc3o2)cc1	-4.5%	6.2%	-7.6	-1.1%	-1.6%	6.5
O=S(=O)(c1ccc(OC(F)(F)F)cc1)N1CCC(c2nc3ccccc3s2)CC1	.	.	.	.	-3.4%	.
CCOc1cccc(C(=O)N/N=C/c2ccoc2)c1	.	-14.8%	49.3*	-0.6%	-3.0%	23.9*
C[C@@H]1CC2OC(=O)[C@@]3(C)C(=O)CC[C@@](C)(C23)[C@@]1(O)CCc1ccoc1 (some centres undefined)	-2.1%	-4.5%	-4.2	5.0%	-6.8%	26.4*
COc1cc(C2c3c(n[nH]c3C)C(=O)N2c2ccc(Br)cc2)ccc1O (centres undefined)	7.0%	-8.4%	6.9	9.8%	-6.3%	15.3*
O=c1[nH]cnc2scc(-c3ccc(Br)cc3)c12	3.6%	5.5%	25.3	-1.4%	2.6%	10.5
Cc1ccc(NCC(=O)c2ccccc2)cc1Cl	-0.7%	4.2%	102.4*	-8.0%	-15.6%	23.9*
O=C(N/N=C/c1ccccc1F)c1csc2c1CCCC2	2.5%	-3.2%	79.0*	2.6%	-9.7%	41.6*
CC/C(=N/NC(=O)c1ccc(Br)o1)c1ccc(Cl)cc1	-0.2%	1.4%	125.1*	-2.3%	-3.5%	39.2*
Cc1ccc(C(=O)Nc2ncc(C)s2)s1	-13.3%	19.6%	42.1	-6.5%	0.0%	17.3*
O=C(CN1CCCCCC1)N/N=C/c1cccc(Cl)c1Cl	-13.2%	-11.0%	105.0*	-1.5%	-6.0%	24.4*
COc1cc2sc(C)nc2c2ccccc12	?	-8.7%	-2.2	0.0%	-1.7%	1.1
SMILES	Giardia FBPA inh	RE007 growth inh	Shiga inhibitor	LmPK inh	TbPYK inhibitor	Cycloheximide cs
O=C(NNS(=O)(=O)c1ccc(F)cc1F)c1csc(-c2cccnc2)n1	-5.0%	-7.0%	-1.4	-3.4%	-1.7%	-4.6
O=C(Nc1nc(-c2ccc(Cl)cc2)cs1)c1cccnc1	-1.8%	-6.7%	-22.8	1.3%	-21.5%	-3.2
CCc1nc2ccc(C(=O)NCCC(C)C)cn2c1N(CC)CCN(C)C	.	-21.9%	.	.	1.0%	.
CCOC(=O)Cc1cc(-c2ccc(O)cc2)nc2ccc3ccccc3c12	0.0%	-10.9%	82.9*	-2.7%	-1.2%	22.3
COc1ccc(NC(=O)Nc2nnc(C(C)(C)C)s2)cc1	0.0%	8.1%	49.5*	-13.5%	-1.4%	23.3*
CC(=O)Nc1ccc(SCC(=O)O)cc1	3.3%	-9.4%	18.4	-0.4%	-0.3%	0.7
Cn1cccc1C(=O)C(=O)Nc1ccccc1C(F)(F)F	-3.6%	-0.7%	64.9*	8.1%	-4.4%	39.9*
C=CCn1c(NS(=O)(=O)c2ccccc2)c(S(=O)(=O)c2ccc(C)cc2)c2nc3ccccc3nc21	0.141µM*	-15.0%	15.6	0.8%	-4.4%	8.7
O=C1Nc2ccccc2C(=O)C1(Cl)Cc1ccccc1 (centres undefined)	-19.1%	-2.5%	17.3	-1.4%	4.47µM*	-1.5
CC(C)NCCCCOc1ccc(Br)cc1Cl	-27.3%	-14.3%	10.3	-1.4%	-2.6%	8.5
COc1ccc(C(=S)Nc2ccc(N(C)C)cc2)cc1	0.3%	32.1%	77.7*	0.6%	1.7%	37.1*
COC1=C/C(=C/c2c(N)n3cc(C)sc3nc2=O)C=CC1=O	-20.8%	.	44.6*	-0.3%	-2.3%	41.6*
Cc1csc(NC(=O)c2ccco2)n1	6.7%	-17.7%	-4.5	0.5%	-3.0%	-2.5
COc1ccc(C(=O)c2sc(Nc3cc(Cl)ccc3C)nc2N)cc1OC	.	.	.	.	-3.3%	.
COc1ccc(NC(=S)c2ccc(N(C)C)cc2)cc1	0.7%	-0.6%	57.7*	3.0%	-14.3%	54.1*
CC(C)C[C@@H](CN1CCC[C@@H]1CN1C(=S)NC[C@@H]1Cc1ccc(O)cc1)N1C[C@H](Cc2ccc(O)cc2)N(CC2CCCCC2)C1=S	.	19.4%	.	.	-3.2%	.
C/C(CC(=O)Nc1ccc2c(c1)OCO2)=N\NC(=O)OC(C)(C)C	0.5%	14.1%	-4.5	-1.9%	2.6%	17.8
Cc1cc(NC(=O)c2ccco2)ccc1-n1cnnn1	.	13.3%	112.6*	-0.7%	2.5%	45.5*
